Screening data deposited in PubChem BioAssay by National Center for Advancing Translational Sciences (NCATS).
TDP43 rescue: inhibitors of TDP-43 toxicity in yeast | Potency, µM (top dose mostly 46.1 µM), for inactives: at the highest dose growth rescue (activation), hits mostly activators | actives 1.8% (n = 410,000) | TDP-43 expressing yeast growth rescue, BacTiter-Glo, 24 h; note: % of control where 0% means no effect; nearly all actives have a fitted effect of over 50% in size
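Growth rescue of TDP-43-toxic yeast measured as ATP luminescence (BacTiter-Glo). Cells grown to mid-log in raffinose, induced in galactose at OD600=0.02, exposed to compound 24 hr at 30 deg C.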
Abeta yeast res: restores growth of yeast expressing A-beta42 peptide; yeast expressing A-beta42, growth rescue, OD600, 48 h; response scale: 0% DMSO, 100% iron-clioquinol control; Potency, µM (top dose mostly 46.1 µM), usual class: activators; actives 0.063% (n = 410,000); AID 1347071; note: nearly all actives have a fitted effect of over 55% in size
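Yeast A-beta toxicity model in growth medium with pinned compounds, 48 h at 30 C; growth read as absorbance at 600 nm. Normalized to FeCl3/clioquinol equimolar mix (positive) and DMSO (negative).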
FUS suppressor: suppressors of FUS proteinopathy in yeast; S. cerevisiae FUS-expressing, growth rescue, OD600, 24 h; Potency, µM (titrated, usually from 76.6 µM), actives largely listed as activators; actives 0.24% (n = 390,000);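 note: plate controls were DMSO vehicle for no effect and reference control for full effect; nearly all actives have a fitted effect of over 55% in size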
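Yeast expressing FUS under galactose induction, OD 0.005 in 2% galactose medium; compounds in a dilution series, 24 h at 30C. Growth rescue by absorbance at 600 nm; CP55940 positive control, DMSO negative.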
aSyn yeast inh: rescues yeast growth from alpha-synuclein toxicity; actives 0.14% (n = 370,000); Yeast expressing alpha-synuclein, growth rescue, BacTiter-Glo, 24 h; Potency, µM (top dose mostly 46.1 µM), for inactives: at the top dose growth rescue (activation), actives largely listed as activators; AID 652106; note: % of control where 0% means no effect; nearly all actives have a fitted effect of over 65% in size
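Rescue of yeast growth: cells expressing toxic alpha-synuclein, induced in galactose at OD600 0.02, incubated with compound 24 h at 30 C. ATP luminescence quantified growth; inhibitors of toxicity appear as activators.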
Starred values were filed as active, the others as inactive; i = inactive; ? = inconclusive; / = no result shown; ! = a repeat was not active; [ ] = dose if it differs, or a comment. Sampled rows, rich in hits. Any-hit rate of the full collection: about 2.1%. Calls come from the whole dose curve; as a rule, active = well fitted curve in the direction sought with a large enough effect; inconclusive = small, poorly fitted or top-dose-only effect, or another doubt; inactive = no such curve, though single readings can be large; an effect the other way counts as inactive or inconclusive. Potency is the fitted concentration of half-maximal effect.

SMILES	TDP43 rescue	Abeta yeast res	FUS suppressor	aSyn yeast inh
Cc1cc(N2CCN(c3cccc(C)c3C)CC2)n2cnnc2n1	22.4µM*	i	i	/
C=CCn1c(NC(=O)c2ccccc2)nc2ccccc21	17.8µM*	i	i	1.9%
COCCCNC(=O)C1CCN(Cc2cc3ccccc3n2Cc2cccc(C)c2)CC1	23.2%	i	i	/
Cc1ccc(-c2nc(N)s[n+]2-c2ccccc2)cc1	?	i	/	9.6%
Fc1ccc(N2CCN(c3ncnc4c3nc3n4CCCC3)CC2)cc1	-2.5%	i	i	/
CCOc1ccccc1C(=O)N(Cc1ccco1)Cc1ccco1	19.7%	i	i	/
Cc1ccc2nc(NCc3ccccc3)c3nnnn3c2c1	-13.3%	i	i	/
CCCN(CCC)c1cc(C)nc2nc(-c3ccc(C(C)(C)C)cc3)nn12	2.0%	i	i	/
CCOC(=O)Cc1csc(NC(=O)c2cccc(Cl)c2)n1	?	i	i	0.1%
Cc1ccc(C(C)C)c(OC(C)C(=O)NCC2(N(C)C)CCCCC2)c1 (stereo not drawn)	12.7%	i	i	2.6%
Cc1onc(-c2ccccc2)c1-c1ccnn1C(=O)NC(C)C	11.2µM*	i	i	-11.6%
C=Cc1ccc(Cn2c(=O)n(-c3ccccc3C)c(=O)c3c4c(sc32)CN(C(C)=O)CC4)cc1	?	i	?	/
O=C(NC(=S)NCc1ccccc1)c1ccccc1F	?	i	i	/
O=C1c2ccccc2S(=O)(=O)c2cc(C(=O)N3CCN(c4ccccc4)CC3)ccc21	17.8µM*	i	i	21.0%
COCc1c(C(=O)NCC2COc3ccccc3O2)oc2ccccc12 (stereo not drawn)	31.6µM*	i	i	0.8%
Cc1ccc(C(=O)N(Cc2nc(-c3ccc(C)cc3)no2)C(C)C)cc1	13.1%	i	i	0.5%
O=C(O)C1C2C=CC(C2)C1C(=O)NCc1ccc2c(c1)OCO2 (stereo not drawn)	2.1%	i	i	3.2%
Cc1ccc2c(c1)-c1c(c(C(=O)N3CCN(c4cc(C)ccc4C)CC3)nn1C)CS2	4.7%	i	?	/
CCCCCCCCN1C(=O)[C@@H](CC(=O)N2CCN(C(=O)C3CC3)CC2)C[C@@]2(C(=O)OC)C1=C[C@H](COCc1ccccc1)O[C@@H]2C	/	/	28.2µM*	/
COc1ccc(-n2nc(C(=O)NCC(=O)N3CC(C)CC(C)C3)c3ccccc3c2=O)cc1 (stereo not drawn)	14.1µM*	i	i	3.6%
COc1cc2c(C(=O)N3CCN(c4ccc(C)cc4)C(C)C3)cn(CC(C)C)c(=O)c2cc1OC (stereo not drawn)	35.5µM*	i	?	/
Cn1c(Cc2ccccc2)nnc1SCc1cc(=O)n2ccsc2n1	19.7%[9.22 µM]	i	i	-3.1%
COc1cccc(C(=O)Nc2cc(NC(=O)c3cccs3)ccc2C)c1OC	11.2µM*	i	i	-9.6%
Cn1nc(C(=O)Nc2cccc(C(F)(F)F)c2)c2ccccc2c1=O	11.2µM*	i	/	8.9%
Cc1cc(Nc2cccc(Cl)c2)c2ccccc2n1	-25.4%	i	i	-4.5%
SMILES	TDP43 rescue	Abeta yeast res	FUS suppressor	aSyn yeast inh
COc1cc(-c2c(NC(=O)c3ccco3)oc3c(C)cccc3c2=O)cc(OC)c1OC	-10.4%	i	i	-5.6%
Cc1cnc2c(C)cccc2c1/C=C/c1ccc(N(C)C)cc1	/	/	/	6.1%
COc1ccc(OC)c(NC(=O)Cn2c(=O)n(-c3cccc(C)c3)c(=O)c3c2c2cc(C)ccc2n3C)c1	5.8%	i	i	/
Cc1ccc2cccc(NC(=O)C(C)Oc3ccc(Cl)cc3Cl)c2n1 (stereo not drawn)	4.6%	i	i	/
Cc1cccc(NC(=O)Cn2c(=O)n(Cc3ccc4c(c3)OCO4)c(=O)c3oc4ccccc4c32)c1C	?	i	i	/
O=C(c1ccccc1)N1CCN(c2ncnc3sc4c(c23)CCC4)CC1	22.4µM*	i	i	11.1%
O=S(=O)(Oc1ccccc1)c1ccc(Cl)c(Cl)c1	15.7%	i	i	10.0%
Cc1ccc(C(=O)OCc2nnc(-c3ccccc3)o2)o1	17.8µM*	i	i	21.3%
Cn1nccc1-c1coc2c(C(=O)NCc3ccccc3)cccc12	3.55µM*	i	i	14.2%
CCOc1ccccc1NC(=O)C(OC(=O)c1cnc(C)cn1)c1ccccc1 (stereo not drawn)	17.8µM*	?	i	11.7%
CS(=O)(=O)N1CCN(Cc2cc3nc(-c4cccc5[nH]ncc45)nc(N4CCOCC4)c3s2)CC1	/	/	/	-1.1%[92.2 µM]
CCOc1ccc2nc(SCC(=O)NNC(=O)c3ccco3)c(C)cc2c1	-12.7%	i	i	1.5%
C=C1C(=O)[C@]23C[C@H]1CCC2[C@]1(C)C(=O)CC[C@@](C)(C(=O)O)C1C[C@@H]3O (stereo partly drawn)	12.6µM*	i	i	15.8µM*
CCOC(=O)C1CCN(C(=O)CCc2c(C)nc3cc(-c4ccccc4)nn3c2C)CC1	17.8µM*	i	i	2.3%
CN(C)c1cccc(NC(=O)C2Cc3c(-c4ccc(Cl)cc4)ccnc3O2)c1 (stereo not drawn)	?	i	?	13.4%
Cc1cccc(COC[C@H](Cc2ccccc2)N2CCN(C(=O)c3cccc(Cl)c3)CCC2=O)c1	17.8µM*	i	?	?
O=C(CSC1CC(=O)N(CCc2ccccc2)C1=O)Nc1cccc(Cl)c1 (stereo not drawn)	17.8µM*	i	i	13.2%
Cc1cccc(NC(=O)CC2C(=O)OCCN2Cc2ccccc2)c1 (stereo not drawn)	14.1µM*	i	i	/
COc1cccc(CN(Cc2ccco2)c2cnc(S(C)(=O)=O)nc2C(=O)Nc2cccc(Cl)c2C)c1	10.2%	i	i	/
CCCCn1c(CCC(=O)O)ccc1-c1cccs1	17.8µM*	i	i	15.6%
Cc1nn(-c2ccc(Cl)c(Cl)c2Cl)c(=O)c2ccccc12	15.8µM*	i	i	9.3%
CCOc1ccc(C(=O)NCCc2sc(-c3ccc(F)cc3)nc2C)cc1	6.1%	i	i	/
Cc1ccc(O)c(-c2cc(C(F)(F)F)[nH]n2)c1	17.8µM*	?	i	2.8%
Cc1cc(NC(=O)CN2C(=O)c3cccnc3Sc3ccccc32)ccc1Br	9.5%	i	i	/
O=C(c1cccc(S(=O)(=O)N2CCCCCC2)c1)N1CCN(c2ccccc2F)CC1	?	i	i	8.1%
CC(=O)c1c2c3c(c(Br)ccc3n(C)c1=O)C(=O)c1ccccc1-2	-22.3%	i	i	0.0%
COc1cccc(CNC(=O)Cn2c(=O)nc(-c3ccccc3F)c3cc(Cl)ccc32)c1	13.9%	i	i	/
O=C(O)CCc1ccc(-c2cccs2)o1	?	i	i	14.1µM*
Cc1cccc2c(=O)c(-c3ccc4c(c3)OCO4)c(NC(=O)c3ccco3)oc12	15.8µM*	i	i	2.3%
O=C(NCC1CCCO1)C(c1cccs1)N(Cc1cccs1)C(=O)c1ccc(-c2ccccc2)[nH]1 (stereo not drawn)	8.7%	i	35.5µM*	-3.6%
